Data as given in PubChem BioAssay (EPA / NIEHS).
Active and inactive are the calls of the source. The calls were made as follows: active = hit-call score of the fitted dose curve at least 0.9, where 1 is the maximum; inactive = score below 0.9.

Legend:
[1] = ATG_CRE_CIS: Attagene CIS-FACTORIAL HepG2 Assay for human cAMP Responsive Element (CRE) binding protein 3 (AID 2282926); conditions: HepG2 CRE cis-reporter, Attagene multiplexed mRNA; actives raise or lower the signal
Method in brief: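 Multiplexed transcription-unit reporters transfected into HepG2; 24 h dosing; RT-PCR/capillary electrophoresis fluorescence read-out; bidirectional fit vs DMSO.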

[2] = biological target: CCAAT/enhancer-binding protein beta (Homo sapiens) (UniProt P17676); experiment: ATG_C_EBP_CIS: Attagene CIS-FACTORIAL HepG2 Assay for human CCAAT/Enhancer Binding Protein (C/EBP) beta (AID 2282927); conditions: HepG2 Attagene cis-factorial transcription factor reporter; actives raise or lower the signal
CCAAT/enhancer-binding protein beta (Homo sapiens), sequence (P17676 whole entry, looked up): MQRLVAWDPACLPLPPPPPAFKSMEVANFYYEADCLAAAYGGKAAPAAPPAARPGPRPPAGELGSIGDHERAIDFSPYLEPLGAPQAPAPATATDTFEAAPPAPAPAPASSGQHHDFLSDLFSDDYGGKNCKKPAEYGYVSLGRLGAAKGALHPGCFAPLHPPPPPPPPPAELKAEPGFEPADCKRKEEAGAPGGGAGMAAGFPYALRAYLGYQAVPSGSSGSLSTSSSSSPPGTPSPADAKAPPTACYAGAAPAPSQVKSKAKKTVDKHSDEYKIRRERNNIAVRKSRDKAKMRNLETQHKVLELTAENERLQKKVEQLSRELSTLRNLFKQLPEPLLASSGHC
Method in brief: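 HepG2 transiently transfected with multiplexed reporter units under cis-regulatory promoters reporting endogenous C/EBPb activity. After 24 h exposure, reporter mRNA assayed by RT-PCR, fluorescent labelling, HpaI digestion and capillary electrophoresis; bidirectional fitting versus DMSO.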

[3] = ATG_CMV_CIS: Attagene CIS-FACTORIAL HepG2 Assay for human CMV (Internal Marker) (AID 2282928); conditions: HepG2 CMV promoter reporter, transcription factor profiling; actives raise or lower the signal;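 also: endpoint acts as a background internal control marker rather than a target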
Method in brief: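 Endogenous transcription factor activity read in HepG2 via transfected cis-promoter reporter units. After 24 h dosing, reporter mRNA measured by RT-PCR/capillary electrophoresis; gain or loss of signal fit relative to DMSO.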

[4] = ATG_DR4_LXR_CIS: Attagene CIS-FACTORIAL HepG2 Assay for human Liver X Receptor (LXR), DR4 submotif (AID 2282929); conditions: HepG2 Attagene DR4 cis-reporter, mRNA transcription; actives raise or lower the signal
Method in brief: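 Readout: reporter transcript fluorescence after RT-PCR and capillary electrophoresis, fitted bidirectionally against DMSO controls. Human HepG2 liver cells carried transiently transfected multiplexed reporter constructs; endogenous transcription factor activity measured 24 h post-dosing.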

[5] = biological target: Aryl hydrocarbon receptor (Homo sapiens) (UniProt P35869); experiment: ATG_Ahr_CIS: Attagene CIS-FACTORIAL HepG2 Assay for human Aryl Hydrocarbon Receptor (Ahr) (AID 2282930); conditions: HepG2 AhR cis-factorial reporter transcription; actives raise or lower the signal
Aryl hydrocarbon receptor (Homo sapiens), sequence (P35869 whole entry, looked up): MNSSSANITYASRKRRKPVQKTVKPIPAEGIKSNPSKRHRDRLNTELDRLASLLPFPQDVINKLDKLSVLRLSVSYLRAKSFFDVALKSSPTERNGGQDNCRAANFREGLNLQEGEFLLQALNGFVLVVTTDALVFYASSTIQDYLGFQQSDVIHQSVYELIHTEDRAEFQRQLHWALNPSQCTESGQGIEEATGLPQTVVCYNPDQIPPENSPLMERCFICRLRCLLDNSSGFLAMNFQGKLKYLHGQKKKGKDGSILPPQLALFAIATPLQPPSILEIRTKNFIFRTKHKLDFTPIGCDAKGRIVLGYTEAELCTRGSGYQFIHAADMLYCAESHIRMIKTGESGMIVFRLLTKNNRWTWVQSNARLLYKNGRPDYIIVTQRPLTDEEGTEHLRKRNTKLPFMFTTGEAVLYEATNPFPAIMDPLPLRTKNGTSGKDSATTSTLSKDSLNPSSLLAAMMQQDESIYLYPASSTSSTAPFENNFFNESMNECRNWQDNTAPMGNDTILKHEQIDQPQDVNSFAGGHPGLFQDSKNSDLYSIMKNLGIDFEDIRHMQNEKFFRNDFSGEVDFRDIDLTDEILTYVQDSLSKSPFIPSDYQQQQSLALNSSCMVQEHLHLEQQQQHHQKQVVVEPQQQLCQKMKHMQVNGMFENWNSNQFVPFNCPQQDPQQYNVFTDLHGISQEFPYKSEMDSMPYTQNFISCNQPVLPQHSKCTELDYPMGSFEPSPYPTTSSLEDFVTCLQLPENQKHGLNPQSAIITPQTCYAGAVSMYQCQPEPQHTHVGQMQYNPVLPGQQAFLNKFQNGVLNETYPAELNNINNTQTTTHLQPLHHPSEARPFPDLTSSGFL
Method in brief: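 HepG2 cells transiently transfected with cis-element-driven multiplexed reporter units; endogenous AhR activity read as reporter mRNA 24 h after dosing, via RT-PCR, 6-FAM labelling, HpaI digestion and capillary electrophoresis. Bidirectional fit relative to DMSO.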

[6] = ATG_AP_1_CIS: Attagene CIS-FACTORIAL HepG2 Assay for human Activator Protein 1 (AP-1) (AID 2282931); conditions: HepG2 Attagene cis-factorial AP-1 reporter mRNA; actives raise or lower the signal
Method in brief: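 Reporter transcripts were measured 24 h after dosing by RT-PCR and capillary electrophoresis of fluorescent fragments. Cells: HepG2 carrying transfected cis-regulated reporter constructs reading endogenous factor activity. Gain or loss fitted against DMSO.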

[7] = ATG_AP_2_CIS: Attagene CIS-FACTORIAL HepG2 Assay for human Activator Protein 2 (AP-2) (AID 2282932); conditions: HepG2 AP-2 cis-reporter, Attagene transcription factor profiling; actives raise or lower the signal
Method in brief: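 Multiplexed mRNA reporter assay in HepG2: cis-regulated units report endogenous factor activity after 24 h treatment. Fluorescence from capillary electrophoresis of RT-PCR products gives the signal, with DMSO as baseline.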

[8] = ATG_BRE_CIS: Attagene CIS-FACTORIAL HepG2 Assay for human Bone Morphogenetic Protein (BMP) Response Element (BRE) (AID 2282933); conditions: HepG2 BMP response element reporter, Attagene transcription factor profiling; actives raise or lower the signal
Method in brief: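 Fluorescence-labelled reporter cDNA fragments, separated by capillary electrophoresis, gave the signal for this component of a 52-readout multiplex. HepG2 cells were transfected, exposed to chemicals for 24 h, and compared with DMSO using bidirectional fitting.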

[9] = biological target: Retinoic acid receptor alpha (Homo sapiens) (UniProt P10276); experiment: ATG_DR5_RAR_CIS: Attagene CIS-FACTORIAL HepG2 Assay for human Retinoic Acid Receptor Alpha (RARE), DR5 submotif (AID 2282934); conditions: HepG2 Attagene cis-factorial RARE DR5 reporter, mRNA; actives raise or lower the signal;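 as to AC50: reporter responds to endogenous RAR alpha beta and gamma in HepG2 not RARA alone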
Retinoic acid receptor alpha (Homo sapiens), sequence (P10276 whole entry, looked up): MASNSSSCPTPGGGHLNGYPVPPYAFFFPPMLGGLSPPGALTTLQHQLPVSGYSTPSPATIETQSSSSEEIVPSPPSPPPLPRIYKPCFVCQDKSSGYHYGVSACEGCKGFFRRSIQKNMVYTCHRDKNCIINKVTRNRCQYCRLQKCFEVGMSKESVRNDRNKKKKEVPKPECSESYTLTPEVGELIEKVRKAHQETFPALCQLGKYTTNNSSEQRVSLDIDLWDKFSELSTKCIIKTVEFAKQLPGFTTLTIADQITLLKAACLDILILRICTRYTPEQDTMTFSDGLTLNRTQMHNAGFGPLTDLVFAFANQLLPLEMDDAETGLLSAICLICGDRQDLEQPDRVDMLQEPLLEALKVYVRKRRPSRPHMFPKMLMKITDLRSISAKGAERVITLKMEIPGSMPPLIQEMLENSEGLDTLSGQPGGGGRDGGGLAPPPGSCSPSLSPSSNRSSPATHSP
Method in brief: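 HepG2 cells transiently transfected with multiplexed reporter units; DR5 cis-element drives reporter through endogenous transcription factors. After 24 h dosing, reporter mRNA quantified by RT-PCR, fluorescent labeling, HpaI digestion and capillary electrophoresis; bidirectional fitting versus DMSO.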

[10] = biological target: Transcription factor E2F1 (Homo sapiens) (UniProt Q01094); experiment: ATG_E2F_CIS: Attagene CIS-FACTORIAL HepG2 Assay for human E2F Transcription Factor 1 (AID 2282935); conditions: HepG2 Attagene cis-reporter, E2F reporter RNA transcripts; actives raise or lower the signal
Transcription factor E2F1 (Homo sapiens), sequence (Q01094 whole entry, looked up): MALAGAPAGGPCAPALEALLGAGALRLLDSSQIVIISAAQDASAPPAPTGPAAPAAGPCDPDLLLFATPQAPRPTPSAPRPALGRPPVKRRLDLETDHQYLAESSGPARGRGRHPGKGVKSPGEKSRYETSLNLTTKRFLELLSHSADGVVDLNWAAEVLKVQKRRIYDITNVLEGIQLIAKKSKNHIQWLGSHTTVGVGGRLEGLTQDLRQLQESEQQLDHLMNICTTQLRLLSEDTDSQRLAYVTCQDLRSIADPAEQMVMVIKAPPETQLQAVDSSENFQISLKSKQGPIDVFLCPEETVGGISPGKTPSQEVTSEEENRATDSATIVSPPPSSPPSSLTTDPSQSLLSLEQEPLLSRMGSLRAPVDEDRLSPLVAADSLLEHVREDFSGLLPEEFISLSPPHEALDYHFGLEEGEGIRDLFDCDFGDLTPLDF
Method in brief: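 Measures reporter transcript levels via RT-PCR with capillary electrophoresis detection in HepG2 cells harboring cis-regulated reporter units; 24 h post-dose; bidirectional curve fitting with DMSO as baseline.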

[11] = ATG_E_Box_CIS: Attagene CIS-FACTORIAL HepG2 Assay for human Enhancer Box (E-box) (AID 2282936); conditions: HepG2 E-box cis-reporter transcription, actives raise or lower the signal
Method in brief: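 First, HepG2 cells receive multiple cis-regulated reporter constructs by transient transfection. Next, chemicals are applied for 24 h. Finally, reporter mRNA is quantified via RT-PCR and capillary electrophoresis, with DMSO as baseline.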

[12] = ATG_M_61_CIS: Attagene CIS-FACTORIAL HepG2 Assay for M61 Transcription Factor (Internal Marker) (AID 2282937); conditions: HepG2 Attagene CIS-FACTORIAL M61 internal marker reporter; actives raise or lower the signal
Method in brief: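 Readout: fluorescent reporter mRNA fragments resolved by capillary electrophoresis after RT-PCR. Transiently transfected human HepG2 cells carried MRTU constructs reporting endogenous TF activity; 24 h chemical exposure; gain or loss of signal fitted relative to DMSO.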

[13] = ATG_EGR_CIS: Attagene CIS-FACTORIAL HepG2 Assay for human Early Growth Response 1 (EGR1) (AID 2282938); conditions: HepG2 Attagene CIS-FACTORIAL EGR reporter mRNA; actives raise or lower the signal
Method in brief: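 Read-out: fluorescent reporter-mRNA fragments resolved by capillary electrophoresis after RT-PCR, 24 h post-dose in transiently transfected HepG2. Endogenous transcription-factor activity reported via cis-element-regulated reporter units; gain or loss fitted relative to DMSO.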

[14] = ATG_Ets_CIS: Attagene CIS-FACTORIAL HepG2 Assay for human Erythroblast Transformation Specific (ETS) (AID 2282941); conditions: HepG2 ETS cis-reporter transcription, actives raise or lower the signal
Method in brief: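 Steps: transfect HepG2 with multiple reporter units; treat compound 24 h; isolate RNA, DNase-treat, reverse-transcribe; PCR-amplify, label with 6-FAM, digest with HpaI; separate by capillary electrophoresis. Activity fitted both directions versus DMSO.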

[15] = biological target: Hepatocyte nuclear factor 3-beta (Homo sapiens) (UniProt Q9Y261); experiment: ATG_FoxA2_CIS: Attagene CIS-FACTORIAL HepG2 Assay for human Forkhead box A2 (FOXA2) (AID 2282942); conditions: HepG2 cis-reporter transcription factor activity, 24 h; actives raise or lower the signal
Hepatocyte nuclear factor 3-beta (Homo sapiens), sequence (Q9Y261 whole entry, looked up): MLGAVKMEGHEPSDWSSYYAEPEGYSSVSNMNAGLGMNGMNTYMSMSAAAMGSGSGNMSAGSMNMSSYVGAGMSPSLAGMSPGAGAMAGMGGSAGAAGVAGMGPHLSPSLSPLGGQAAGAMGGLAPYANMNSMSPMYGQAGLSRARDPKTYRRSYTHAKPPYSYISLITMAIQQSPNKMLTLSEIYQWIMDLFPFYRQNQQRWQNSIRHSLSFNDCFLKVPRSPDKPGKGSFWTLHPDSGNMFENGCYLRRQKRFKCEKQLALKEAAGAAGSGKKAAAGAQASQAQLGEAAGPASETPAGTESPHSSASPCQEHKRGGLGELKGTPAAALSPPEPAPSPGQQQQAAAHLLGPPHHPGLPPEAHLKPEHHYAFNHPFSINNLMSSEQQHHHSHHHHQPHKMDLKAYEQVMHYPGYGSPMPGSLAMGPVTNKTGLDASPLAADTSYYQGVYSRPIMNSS
Method in brief: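 Readout: fluorescent reporter transcripts resolved by capillary electrophoresis after RT-PCR. Transiently transfected HepG2, 24 h compound exposure, endogenous TF activity at cis promoter elements. Gain or loss of signal fitted relative to DMSO.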

[16] = ATG_FoxO_CIS: Attagene CIS-FACTORIAL HepG2 Assay for human Forkhead box O (FoxO) (AID 2282943); conditions: HepG2 Attagene cis-reporter, FoxO element, mRNA; actives raise or lower the signal
Method in brief: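 HepG2 cells transiently transfected with cis-element-driven reporter units report endogenous FoxO activity. After 24 h chemical exposure, reporter mRNA quantified by RT-PCR, fluorescent labeling, HpaI digestion and capillary electrophoresis; bidirectional fit versus DMSO.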

[17] = ATG_GATA_CIS: Attagene CIS-FACTORIAL HepG2 Assay for human GATA Binding Protein (AID 2282944); conditions: HepG2 GATA cis-element reporter, Attagene multiplex mRNA; actives raise or lower the signal
Method in brief: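 Cells: HepG2, transiently transfected with cis-regulated reporter transcription units. Exposure: 24 h. Detection: RT-PCR plus capillary electrophoresis of FAM-labeled fragments. Analysis: bidirectional, DMSO as baseline.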

[18] = ATG_GLI_CIS: Attagene CIS-FACTORIAL HepG2 Assay for human Zinc Finger Protein GLI1 (AID 2282945); conditions: HepG2, Attagene cis-factorial reporter mRNA, GLI element; actives raise or lower the signal
Method in brief: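 Transiently transfected HepG2 cells report endogenous transcription factor activity via cis-element-driven reporter units. After 24 h compound exposure, reporter mRNA was measured by RT-PCR with capillary electrophoresis; bidirectional fitting against DMSO baseline.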

[19] = ATG_M_19_CIS: Attagene CIS-FACTORIAL HepG2 Assay for M19 Transcription Factor (Internal Marker) (AID 2282939); conditions: HepG2 Attagene CIS-FACTORIAL M19 internal marker reporter; actives raise or lower the signal
Method in brief: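 HepG2, MRTU transient transfection, 24 h dosing. Total RNA → RT-PCR → 6-FAM primer extension → HpaI digest → CE fluorescence. Bidirectional curve fit, DMSO negative control.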

[20] = ATG_ERE_CIS: Attagene CIS-FACTORIAL HepG2 Assay for Estrogen Response Element (ERE) (AID 2282940); conditions: HepG2 ERE cis-reporter, Attagene RNA transcript; actives raise or lower the signal
Method in brief: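 After a 24 h chemical treatment, RNA from reporter-transfected HepG2 cells is reverse-transcribed, PCR-amplified and fluorescently labelled. Fragments separated by capillary electrophoresis give reporter signal; DMSO serves as negative control.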

Measured: AC50

NC(=O)NO
active: [5] 100 µM
not listed: [19] | [20]
inactive: all other assays above

COc1ccc(/C=C/S(=O)(=O)NC(=O)c2ccc(C)cc2Cl)cc1
not listed: [20]
inactive: all other assays above

CCOC(=O)COc1ccc2c(c1)CC(NCC(O)c1cccc(Cl)c1)CC2 (stereo not given)
active: [1] 33 µM
not listed: [12]
inactive: all other assays above

C=CCCCCCCCCC(=O)O
inactive: all assays above

CCNc1ccccc1
not listed: [20]
inactive: all other assays above

Oc1ccc2c(c1)-c1ccccc1C2
inactive: [6] | [7] | [10] | [14] | [15] | [16] | [17] | [18]
active: [1] 44.4 µM | [2] 74 µM | [3] 4.28 µM | [4] 1.79 µM | [5] 2.53 µM | [8] 84.4 µM | [9] 27.5 µM | [11] 157 µM | [13] 38.6 µM

O=C(O)CC(O)C(=O)O (stereo not given)
not listed: [12] | [20]
inactive: all other assays above

Cc1ccc(C)c(O)c1
not listed: [12] | [20]
inactive: all other assays above

Cc1c(-c2cccnc2)c2ccccc2n1CCCCC(=O)O
not listed: [10] | [20]
inactive: all other assays above

C[C@](N)(Cc1ccc(O)c(O)c1)C(=O)O
not listed: [10] | [20]
inactive: all other assays above

COC(=O)CC(=O)OC
not listed: [10]
inactive: all other assays above

CC(C)CCCCCCOC(=O)c1ccc(C(=O)OCCCCCCC(C)C)c(C(=O)OCCCCCCC(C)C)c1
not listed: [10] | [20]
inactive: all other assays above

Nc1ccc(Nc2ccccc2)cc1
active: [3] 36.7 µM | [20] 35.1 µM
not listed: [10]
inactive: all other assays above
